Values joined by “and” are separate entries in the source; they are usually repeats but may differ in a detail not shown here. Equal values may be shown once. Records with an inconclusive call do not appear. Active and inactive are the calls of the source. Unless noted, the call rests on the fitted dose curve.
Columns and labels:
[1] = biological target: Estrogen receptor (Homo sapiens) (UniProt P03372); assay: qHTS assay for small molecule antagonists of estrogen receptor alpha signaling (AID 588513; active means well fitted curve in the direction sought with a large enough effect in the signal ratio, with a control signal flat, not every such curve was filed as active; the % refers to the signal ratio; further: on the % scale 0 is the no-effect control and ±100 the full control effect)
Method in brief: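 Beta-lactamase reporter, antagonist mode, HEK 293 GripTite cells; 0.5nM E2 stimulus, 18 h, 37 C; CCF4 dye 2 h RT; fluorescence. IC50 and efficacy from Hill fits, normalized to E2 and DMSO.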

[2] = biological target: Estrogen receptor (Homo sapiens) (UniProt P03372); assay: qHTS assay for small molecule agonists of estrogen receptor alpha signaling (AID 588514);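 further: 0% = vehicle only and 100% = reference agonist; nearly all actives have a fitted effect of over 70% in size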
Method in brief: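 Efficacy is expressed against 20 nM 17-beta-estradiol (100%) and DMSO basal (0%); EC50 from Hill equation. Assay: beta-lactamase reporter in ER-alpha-UAS-bla HEK 293 cells, 18 h compound incubation, CCF4 detection.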

[3] = biological target: Glucocorticoid receptor (Homo sapiens) (UniProt P04150); assay: qHTS assay for small molecule agonists of glucocorticoid receptor signaling (AID 588532; active means well fitted curve in the direction sought with a large enough effect in the signal ratio, with a control signal flat; the % refers to the signal ratio;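 further: 100% = dexamethasone at 0.1 µM and 0% = DMSO only wells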); settings: HeLa MMTV-bla, beta-lactamase ratio, agonist, 18 h; activation: stronger effect = higher value, percent of dexamethasone control, DMSO zero
Method in brief: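 MMTV-bla HeLa, beta-lactamase reporter; medium with 1% charcoal/dextran-stripped FBS; cpds up to 92 uM, 18 h, 37 C; CCF4 readout 460/530 nm; Hill fit → EC50, efficacy vs 0.1 uM dexamethasone = 100%.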

[4] = biological target: Vitamin D3 receptor (Homo sapiens) (UniProt P11473); assay: qHTS assay for small molecule antagonists of vitamin D receptor signaling (AID 588541);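 further: receptor activated by calcitriol during compound treatment; series mostly up to about 77 µM; on the % scale 0 is the no-effect control and ±100 the full control effect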
Method in brief: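 VDR-UAS-bla HEK293T cells (2000/well, 2% charcoal-stripped FBS) were treated with titrated compounds plus 1-alpha,25-dihydroxyvitamin D3 (50 nM or 3 nM final) for 16 h at 37 C. CCF4 beta-lactamase fluorescence was read; Hill fits gave IC50.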

[5] = biological target: Vitamin D3 receptor (Homo sapiens) (UniProt P11473); assay: qHTS assay for small molecule agonists of vitamin D receptor signaling (AID 588543);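 further: 0% = DMSO basal and 100% = reference agonist control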
Method in brief: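 β-lactamase reporter, VDR-UAS-bla HEK293T, agonist mode. Cells plated 5 h at 37 °C, compound titration 16 h at 37 °C, CCF4 dye 2 h RT, ratio 460/530 nm. Hill fit → EC50, efficacy vs 50 nM 1α,25-(OH)2D3.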

[6] = qHTS assay for small molecule agonists of retinoid X receptor alpha signaling (AID 588544); settings: HEK293T RXRa-UAS-bla, beta-lactamase reporter, 18 h; 530 nm emission;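 on activation: 0% = DMSO basal wells and 100% = reference agonist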
[7] = biological target: Retinoic acid receptor RXR-alpha (Homo sapiens) (UniProt P19793); assay: as above
[8] = qHTS assay for small molecule antagonists of retinoid X receptor alpha signaling (AID 588546; active means well fitted inhibition curve with a large enough effect in the signal ratio, with a control signal flat, not every such curve was filed as active; the % refers to the signal ratio;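 further: cells stimulated with 9-cis-retinoic acid as agonist; on the % scale 0 is the no-effect control and ±100 the full control effect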); settings: HEK293T RXRa-UAS-bla, beta-lactamase ratio, antagonist mode; measured here: W530 green channel, cytotoxicity proxy
Method in brief: (§1)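 Beta-lactamase reporter inhibition, read as CCF4 fluorescence ratio (ex 405, em 460/530 nm) after 2 h at RT. HEK293T UAS-bla cells, 2500/well, were stimulated with 9-cis-RA at 500 or 100 nM final alongside test compound for 18 h at 37 C.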

[9] = biological target: Retinoic acid receptor RXR-alpha (Homo sapiens) (UniProt P19793); assay: as above; settings: HEK293T RXRa-UAS-bla, beta-lactamase ratio, antagonist mode
Method in brief: as §1

[10] = biological target: Thyroid hormone receptor beta (Homo sapiens) (UniProt P10828); assay: qHTS assay for small molecule antagonists of thyroid hormone receptor beta signaling (AID 588547; active means well fitted inhibition curve with a large enough effect in the signal ratio, with a control signal flat, not every such curve was filed as active; the % refers to the signal ratio;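 further: cells stimulated with 0.4 nM T3 agonist during compound exposure; series mostly up to about 77 µM; on the % scale 0 is the no-effect control and ±100 the full control effect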); settings: TR-UAS-bla HEK293, beta-lactamase ratio, antagonist mode, 18 h
Method in brief: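 TR-UAS-bla GripTite HEK293 cells in 2% charcoal/dextran FBS medium were preincubated 4 h at 37 C, given compound (0.59 nM to 92 uM) plus 0.4 nM T3 (final) for 18 h, then CCF4 for 2 h at RT; Hill fit gave IC50.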

[11] = qHTS assay for small molecule activators of the p53 signaling pathway (AID 651743; active means well fitted activation curve with a large enough effect in the signal ratio, not every such curve was filed as active; the % refers to the signal ratio; further: series mostly up to about 92 µM; % of control where 0% means no effect); settings: HCT-116 p53RE-bla, beta-lactamase FRET ratio, 16 h; activation: stronger effect = higher value
Method in brief: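 Agonist-mode quantitative HTS in HCT-116 cells carrying a p53-response-element beta-lactamase reporter; 16 h compound treatment at 37 C, then FRET substrate loading for 2 h at room temperature and fluorescence read.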

[12] = qHTS assay for environmental chemicals that activate the Aryl hydrocarbon Receptor (AhR) signaling pathway (AID 651777; active means well fitted curve in the direction sought with a large enough effect; an effect the other way counts as inactive or inconclusive; further: nearly all actives have a fitted effect of over 15% in size; further: potency means the concentration at half of the fitted maximal effect; on activation: % of control where 0% means no effect); settings: 1A2-DRE human hepatoma cells, luciferase, 24 h; activation: stronger effect = higher value
Method in brief: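 Human hepatoma 1A2-DRE cells stably carrying a DRE/CYP1A2 promoter–luciferase reporter, 1,200 cells/well, exposed to compound 24 hr at 37 C. Luciferase read by One-Glo luminescence after 30 min at room temperature; increased signal marks AhR activation.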

[13] = biological target: Peroxisome proliferator-activated receptor alpha (Homo sapiens) (UniProt Q07869); assay: qHTS assay for small molecule agonists of the peroxisome proliferator-activated receptor alpha (PPARalpha) signaling pathway (AID 651778; active means well fitted curve in the direction sought with a large enough effect; an effect the other way counts as inactive or inconclusive; further: % of control where 0% means no effect); settings: PathHunter PPARalpha complementation, chemiluminescence, 6 h; max response: stronger effect = higher value
Method in brief: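 Cells plated at 2,000/well and held overnight at 37 C, 5% CO2, then compound added by pin tool for 6 hr; after PathHunter detection reagent and 60 min at room temperature, chemiluminescence from enzyme complementation was read.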

[14] = qHTS assay for small molecule agonists of the antioxidant response element (ARE) signaling pathway measured by Nrf2-dependant transcriptional activity (AID 720636; active means well fitted curve in the direction sought with a large enough effect in the repeat runs; an effect the other way counts as inactive or inconclusive; further: % of control where 0% means no effect)
Method in brief: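 ARE-luc HepG2 cells carrying an Nrf2-responsive luciferase reporter, in medium with 1% dialyzed FBS, exposed to compound for 16 hr at 37 C, 5% CO2. Luminescence read 30 min after ONE-Glo addition.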

[15] = qHTS assay for small molecule agonists of the antioxidant response element (ARE) signaling pathway measured by Nrf2-dependant transcriptional activity - cell viability counter screen (AID 720653; active means well fitted curve in the direction sought with a large enough effect in the repeat runs; an effect the other way counts as inactive or inconclusive; further: on the % scale 0 is the no-effect control and ±100 the full control effect); settings: ARE-bla HepG2 viability, CellTiter-Glo ATP luminescence, 16 h; max response: stronger effect = lower value
Method in brief: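 ARE-bla HepG2 cells (2,000/well) rested 5 hrs at 37C/5% CO2, then exposed to compounds in DMSO for 16 hrs. Viability was read in the same wells as intracellular ATP by luminescence, 30 min at room temperature after reagent addition.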

[16] = qHTS assay for cell viability of HEK293 cells (AID 743288; active means well fitted curve in the direction sought with a large enough effect; an effect the other way counts as inactive or inconclusive; further: on the % scale 0 is the no-effect control and ±100 the full control effect; nearly all actives have a fitted effect of over 50% in size); settings: ATP luminescence (CellTiter-Glo), 18 h; max response: stronger effect = lower value
Method in brief: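 ATP luminescence (CellTiter-Glo) reports metabolically competent cell number after parental HEK293 cells, 2,000/well, were treated with DMSO-dissolved compounds for 18 h at 37 C; reagent incubation 30 min, room temperature.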

[17] = qHTS assay for cell viability of the p53RE-bla HCT-116 cell line (AID 743292; active means well fitted curve in the direction sought with a large enough effect; an effect the other way counts as inactive or inconclusive; further: on the % scale 0 is the no-effect control and ±100 the full control effect; nearly all actives have a fitted effect of over 55% in size)
Method in brief: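 CellSensor p53RE-bla HCT-116 cells (4,000/well) pre-incubated 5 h at 37 C, then exposed to compounds in DMSO for 16 h at 37 C. Viability read as ATP content by CellTiter-Glo luminescence after 30 min at room temperature.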

[18] = biological target: Nuclear receptor subfamily 1 group I member 2 (Rattus norvegicus) (UniProt Q9R1A7); assay: qHTS assay for small molecule activators of the rat pregnane X receptor (rPXR) signaling pathway (AID 651751; call rule not given here; further: 0% is about no effect); settings: rPXR reporter cells, luciferase (One-Glo), 24 h
[19] = biological target: Peroxisome proliferator-activated receptor delta (Homo sapiens) (UniProt Q03181); assay: qHTS assay for small molecule agonists of peroxisome proliferator-activated receptor delta signaling (AID 588534);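 further: 0% = DMSO basal wells and 100% = positive control agonist at 10 µM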
Method in brief: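 Agonist-mode qHTS; reporter cells, 5 hrs 37 C pre-incubation; compound titration, 18 hrs 37 C; CCF4 dye, 2 hrs RT; fluorescence read. EC50/efficacy via Hill fit.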

[20] = biological target: Thyroid hormone receptor beta (Homo sapiens) (UniProt P10828); assay: qHTS assay for small molecule agonists of thyroid hormone receptor beta signaling (AID 588545)
Method in brief: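 HEK 293 TR-UAS-bla; agonist mode; 18 hrs, 37 C; CCF4, ex 405/em 460 and 530 nm; norm. T3 10 nM = 100%, DMSO = 0%; Hill fit → EC50, efficacy.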

Peroxisome proliferator-activated receptor alpha (Homo sapiens), sequence (Q07869 whole entry, looked up): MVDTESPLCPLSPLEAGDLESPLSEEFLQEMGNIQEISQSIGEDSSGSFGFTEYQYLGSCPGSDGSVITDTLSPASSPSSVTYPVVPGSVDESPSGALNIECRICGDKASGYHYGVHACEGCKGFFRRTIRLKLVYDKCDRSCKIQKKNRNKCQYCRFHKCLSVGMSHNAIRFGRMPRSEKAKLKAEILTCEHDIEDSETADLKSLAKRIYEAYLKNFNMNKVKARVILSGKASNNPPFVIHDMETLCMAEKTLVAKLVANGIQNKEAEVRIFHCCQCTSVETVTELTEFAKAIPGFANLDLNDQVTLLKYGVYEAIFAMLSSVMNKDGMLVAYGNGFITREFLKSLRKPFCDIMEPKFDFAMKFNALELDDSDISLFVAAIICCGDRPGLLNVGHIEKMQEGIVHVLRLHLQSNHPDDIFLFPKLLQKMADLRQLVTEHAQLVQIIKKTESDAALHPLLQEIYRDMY
Retinoic acid receptor RXR-alpha (Homo sapiens), sequence (P19793 whole entry, looked up): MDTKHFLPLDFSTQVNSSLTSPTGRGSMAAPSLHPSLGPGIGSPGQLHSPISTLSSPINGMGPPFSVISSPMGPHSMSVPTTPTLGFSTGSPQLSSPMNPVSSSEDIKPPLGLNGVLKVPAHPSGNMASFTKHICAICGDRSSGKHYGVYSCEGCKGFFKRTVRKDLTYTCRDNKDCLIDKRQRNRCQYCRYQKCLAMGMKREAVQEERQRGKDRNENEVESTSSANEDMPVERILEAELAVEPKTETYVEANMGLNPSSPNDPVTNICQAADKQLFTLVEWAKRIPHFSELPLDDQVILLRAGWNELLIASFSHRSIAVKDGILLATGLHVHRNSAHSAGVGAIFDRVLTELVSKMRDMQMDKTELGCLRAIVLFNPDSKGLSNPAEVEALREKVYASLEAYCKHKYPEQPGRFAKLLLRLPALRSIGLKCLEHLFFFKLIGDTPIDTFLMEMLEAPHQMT
Peroxisome proliferator-activated receptor delta (Homo sapiens), sequence (Q03181 whole entry, looked up): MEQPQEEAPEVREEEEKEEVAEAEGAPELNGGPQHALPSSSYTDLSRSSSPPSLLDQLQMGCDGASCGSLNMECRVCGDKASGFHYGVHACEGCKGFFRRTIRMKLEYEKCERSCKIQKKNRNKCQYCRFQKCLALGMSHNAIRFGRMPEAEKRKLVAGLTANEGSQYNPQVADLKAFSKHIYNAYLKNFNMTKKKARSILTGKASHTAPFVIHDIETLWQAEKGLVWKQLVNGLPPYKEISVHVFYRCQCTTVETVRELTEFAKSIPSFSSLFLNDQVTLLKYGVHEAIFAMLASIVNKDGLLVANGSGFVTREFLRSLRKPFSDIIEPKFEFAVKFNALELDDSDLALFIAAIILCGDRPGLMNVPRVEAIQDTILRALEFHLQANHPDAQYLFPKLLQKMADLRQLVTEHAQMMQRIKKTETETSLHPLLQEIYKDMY
Thyroid hormone receptor beta (Homo sapiens), sequence (P10828 whole entry, looked up): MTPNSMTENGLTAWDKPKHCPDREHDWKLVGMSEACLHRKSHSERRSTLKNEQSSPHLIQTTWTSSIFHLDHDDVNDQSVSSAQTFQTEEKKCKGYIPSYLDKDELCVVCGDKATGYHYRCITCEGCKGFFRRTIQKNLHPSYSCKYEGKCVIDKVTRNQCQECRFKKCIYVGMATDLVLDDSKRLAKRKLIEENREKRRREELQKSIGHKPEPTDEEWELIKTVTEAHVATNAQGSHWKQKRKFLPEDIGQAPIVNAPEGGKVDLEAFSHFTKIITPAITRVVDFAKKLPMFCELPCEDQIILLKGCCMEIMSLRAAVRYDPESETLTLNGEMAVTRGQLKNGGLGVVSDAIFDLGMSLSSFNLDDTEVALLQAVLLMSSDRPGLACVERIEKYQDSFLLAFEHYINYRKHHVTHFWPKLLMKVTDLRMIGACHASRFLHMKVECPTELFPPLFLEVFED
Estrogen receptor (Homo sapiens), sequence (P03372 whole entry, looked up): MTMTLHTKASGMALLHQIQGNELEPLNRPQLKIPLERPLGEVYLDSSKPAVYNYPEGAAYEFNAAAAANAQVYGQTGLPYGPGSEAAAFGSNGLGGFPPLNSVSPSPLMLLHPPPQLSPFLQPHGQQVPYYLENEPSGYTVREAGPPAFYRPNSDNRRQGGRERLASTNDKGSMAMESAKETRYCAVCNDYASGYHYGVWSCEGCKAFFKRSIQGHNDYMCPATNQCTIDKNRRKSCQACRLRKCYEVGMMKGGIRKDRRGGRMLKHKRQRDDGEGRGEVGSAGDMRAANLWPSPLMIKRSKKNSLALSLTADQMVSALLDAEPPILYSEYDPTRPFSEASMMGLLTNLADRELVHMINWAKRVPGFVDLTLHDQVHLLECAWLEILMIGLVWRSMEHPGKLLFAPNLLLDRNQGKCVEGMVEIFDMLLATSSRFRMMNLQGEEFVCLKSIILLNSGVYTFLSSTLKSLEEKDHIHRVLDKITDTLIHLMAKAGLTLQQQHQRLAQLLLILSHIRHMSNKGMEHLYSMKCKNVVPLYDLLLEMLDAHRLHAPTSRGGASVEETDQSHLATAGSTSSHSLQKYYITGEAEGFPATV
Nuclear receptor subfamily 1 group I member 2 (Rattus norvegicus), sequence (Q9R1A7 whole entry, looked up): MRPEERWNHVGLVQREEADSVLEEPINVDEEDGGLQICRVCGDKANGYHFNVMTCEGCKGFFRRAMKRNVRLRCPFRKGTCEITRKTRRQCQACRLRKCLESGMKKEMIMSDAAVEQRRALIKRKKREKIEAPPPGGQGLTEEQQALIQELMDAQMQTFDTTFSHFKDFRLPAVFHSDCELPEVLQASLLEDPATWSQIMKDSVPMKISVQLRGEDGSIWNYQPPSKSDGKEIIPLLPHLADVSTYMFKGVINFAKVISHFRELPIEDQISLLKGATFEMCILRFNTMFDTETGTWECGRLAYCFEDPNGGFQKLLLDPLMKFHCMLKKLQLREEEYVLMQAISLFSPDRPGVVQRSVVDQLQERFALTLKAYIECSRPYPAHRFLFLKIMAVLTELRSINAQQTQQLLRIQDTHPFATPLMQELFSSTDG
Vitamin D3 receptor (Homo sapiens), sequence (P11473 whole entry, looked up): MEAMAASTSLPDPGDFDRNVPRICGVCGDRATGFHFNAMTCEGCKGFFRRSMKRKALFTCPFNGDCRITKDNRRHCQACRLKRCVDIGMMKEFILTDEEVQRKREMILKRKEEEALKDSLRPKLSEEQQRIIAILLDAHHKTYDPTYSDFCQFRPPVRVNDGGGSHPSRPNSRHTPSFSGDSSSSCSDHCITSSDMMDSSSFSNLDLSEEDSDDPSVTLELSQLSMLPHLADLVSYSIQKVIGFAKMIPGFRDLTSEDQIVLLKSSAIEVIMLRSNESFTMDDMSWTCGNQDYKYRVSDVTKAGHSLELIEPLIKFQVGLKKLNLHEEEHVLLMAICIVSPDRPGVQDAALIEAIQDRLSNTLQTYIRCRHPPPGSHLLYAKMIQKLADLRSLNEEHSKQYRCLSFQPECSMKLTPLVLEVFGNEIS
Glucocorticoid receptor (Homo sapiens), sequence (P04150 whole entry, looked up): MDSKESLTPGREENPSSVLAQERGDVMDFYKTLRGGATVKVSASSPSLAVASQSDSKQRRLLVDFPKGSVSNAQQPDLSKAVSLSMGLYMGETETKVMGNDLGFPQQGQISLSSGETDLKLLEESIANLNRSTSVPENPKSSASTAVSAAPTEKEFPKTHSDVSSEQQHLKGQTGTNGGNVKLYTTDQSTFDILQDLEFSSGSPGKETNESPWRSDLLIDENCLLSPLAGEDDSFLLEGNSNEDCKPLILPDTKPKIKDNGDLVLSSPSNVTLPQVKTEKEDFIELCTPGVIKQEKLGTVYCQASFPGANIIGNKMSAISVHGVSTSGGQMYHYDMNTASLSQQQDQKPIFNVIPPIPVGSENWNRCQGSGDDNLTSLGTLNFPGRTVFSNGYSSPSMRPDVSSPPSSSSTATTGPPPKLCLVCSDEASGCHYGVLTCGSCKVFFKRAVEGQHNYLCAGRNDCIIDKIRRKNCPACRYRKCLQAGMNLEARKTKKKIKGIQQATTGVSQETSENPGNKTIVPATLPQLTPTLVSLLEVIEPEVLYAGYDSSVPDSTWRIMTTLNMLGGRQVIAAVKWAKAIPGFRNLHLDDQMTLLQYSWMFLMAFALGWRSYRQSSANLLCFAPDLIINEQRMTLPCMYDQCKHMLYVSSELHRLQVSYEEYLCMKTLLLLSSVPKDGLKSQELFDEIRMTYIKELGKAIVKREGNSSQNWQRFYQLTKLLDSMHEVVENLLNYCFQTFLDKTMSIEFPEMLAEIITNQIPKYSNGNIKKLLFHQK

CCCCN(CC)C(=O)SCCC
-10.1%: max response [6]
-6.82%: max response [8]
inactive: Potency [1] | Potency [2] | activation [3] 4.14% | Potency [4] | outcome [5] | Potency [7] | max response [9] 3.02% | activity change % (negative = inhibition) [10] 1.78% | activation [11] 2.73% | activation [12] 0.496% | max response [13] 0.725% | Potency [14] | max response [15] -4.49% | max response [16] -1.81% | Potency [17] | max response [18] 4.32%

C=CC(=O)NCO
inactive: Potency [1] | Potency [2] | activation [3] -0.576% and 6.11% | outcome [19] | Potency [4] | outcome [5] | Potency [20] | max response [9] 4.89% and 0.243% | activity change % (negative = inhibition) [10] 0.0569% | activation [11] 0.261% and -0.511% | activation [12] 0.0723% and 1.42% | max response [13] -1.6% and -1.01% | max response [15] -3.08% and -9.83% | max response [16] -8.84% and -5.85% | Potency [17] | max response [18] 3.28% and -7.26%
-12.6% and -9.15%: max response [6]
-9.77% and -7.1%: max response [8]

CCOP(=S)(OCC)Oc1ncn(-c2ccccc2)n1
-6.39%: max response [6]
inactive: Potency [1] | Potency [2] | outcome [19] | Potency [4] | outcome [5] | Potency [7] | Potency [20] | max response [9] -7.83% | activity change % (negative = inhibition) [10] 4.61% | max response [13] -2.29% | Potency [14] | max response [15] -3.44% | max response [16] -0.263% | Potency [17]
-1.85%: max response [8]

CCOP(=O)(OCC)SCSC(C)(C)C
4.09%: max response [6]
-15.4%: max response [8]
inactive: Potency [1] | Potency [2] | activation [3] -2.2% | outcome [19] | Potency [4] | outcome [5] | Potency [7] | Potency [20] | activity change % (negative = inhibition) [10] -1.18% | activation [11] -4.41% | activation [12] -0.964% | max response [13] 0.241% | Potency [14] | max response [15] 4.97% | max response [16] -8.78% | Potency [17] | max response [18] 1.41%

COc1ccc(C(O)(c2cncnc2)C2CC2)cc1 (stereo not given)
-7.16%: max response [6]
8.99%: max response [8]
inactive: Potency [1] | Potency [2] | activation [3] -6.63% | Potency [4] | outcome [5] | Potency [7] | Potency [20] | max response [9] 1.16% | activity change % (negative = inhibition) [10] -4.75% | activation [11] -2.74% | activation [12] -0.591% | max response [13] -2.81% | Potency [14] | max response [15] -13.4% | Potency [17] | max response [18] 3.59%

O=[N+]([O-])c1ccc(Oc2ccc(C(F)(F)F)cc2[N+](=O)[O-])cc1
inactive: Potency [1] | Potency [2] | activation [3] -2.99% | outcome [19] | outcome [5] | max response [9] 0.243% | activity change % (negative = inhibition) [10] 5.9% | activation [11] -0.528% | activation [12] 9.12% | max response [13] -0.519% | max response [15] -18.9% | max response [16] -11.9% | Potency [17] | max response [18] 11.4%
-9.24%: max response [8]

CCOP(=S)(OCC)SCC(=O)NC(C)C
inactive: Potency [1] | Potency [2] | activation [3] 3% | outcome [19] | Potency [4] | outcome [5] | Potency [7] | Potency [20] | max response [9] -1.4% | activation [11] -0.0599% | activation [12] 0.496% | max response [13] -4.11% | Potency [14] | max response [15] 2% | max response [16] -3.84% | Potency [17]
-3.21%: max response [6]
-8.13%: max response [8]

CCOc1nc(NC)nc(NC(=O)NS(=O)(=O)c2ccccc2C(=O)OC)n1
inactive: Potency [1] | Potency [2] | activation [3] 15% | outcome [19] | outcome [5] | Potency [20] | max response [9] 20.8% | activation [11] -5.96% | activation [12] 0.873% | max response [13] -5.58% | Potency [14] | max response [15] 13.3% | max response [16] 9.14% | max response [18] 1.05%
-10.6%: max response [8]

CCOP(=S)(OCC)Oc1cnc2ccccc2n1
inactive: Potency [1] | Potency [2] | activation [3] -1.45% | outcome [19] | Potency [20] | max response [9] -25.5% | activity change % (negative = inhibition) [10] -0.975% | activation [11] 6.75% | max response [13] -1.06% | max response [15] 3.82% | max response [16] -3.73% | Potency [17] | max response [18] 7.55%
6.33%: max response [8]
active: Potency [12] 35.5 µM

CC(C)(C)N(NC(=O)c1ccc(Cl)cc1)C(=O)c1ccccc1
-5.95%: max response [8]
inactive: Potency [1] | Potency [2] | activation [3] -0.985% | outcome [19] | Potency [7] | max response [9] 4.87% | activation [12] 1.26% | max response [13] -3.24% | Potency [14] | max response [15] -5.92% | max response [16] -8.37% | Potency [17]
-8.46%: max response [6]

O=c1[nH]c2ccccc2c(=O)o1
-14.4%: max response [8]
inactive: Potency [1] | Potency [2] | activation [3] -0.7% | outcome [19] | Potency [4] | outcome [5] | Potency [7] | Potency [20] | max response [9] -21.4% | activity change % (negative = inhibition) [10] -10.7% | activation [11] 1.12% | activation [12] 0.82% | max response [13] -3.96% | max response [15] -1.48% | max response [16] -10.1% | Potency [17] | max response [18] -5.81%
-6.9%: max response [6]
